Laboratory results: the supplement of paper PMC11732987, “Enantioselective OTUD7B fragment discovery through chemoproteomics screening and high-throughput optimisation” (Communications Chemistry, 2025)

Key:
Experiment in all cases: log2 ratio of Biotin-Ahx-Ub-VS probe labelling (fragment/DMSO); higher = less target engagement (more negative = stronger competition), active = hit call of the paper (q ≤ 0.05, log2 ratio ≤ -1)
Settings in all cases: compound concentration: 200 uM; treatment time: 3 h
[1] = molecular target: T1, USP19 (UniProt O94966)
T1 sequence (whole entry): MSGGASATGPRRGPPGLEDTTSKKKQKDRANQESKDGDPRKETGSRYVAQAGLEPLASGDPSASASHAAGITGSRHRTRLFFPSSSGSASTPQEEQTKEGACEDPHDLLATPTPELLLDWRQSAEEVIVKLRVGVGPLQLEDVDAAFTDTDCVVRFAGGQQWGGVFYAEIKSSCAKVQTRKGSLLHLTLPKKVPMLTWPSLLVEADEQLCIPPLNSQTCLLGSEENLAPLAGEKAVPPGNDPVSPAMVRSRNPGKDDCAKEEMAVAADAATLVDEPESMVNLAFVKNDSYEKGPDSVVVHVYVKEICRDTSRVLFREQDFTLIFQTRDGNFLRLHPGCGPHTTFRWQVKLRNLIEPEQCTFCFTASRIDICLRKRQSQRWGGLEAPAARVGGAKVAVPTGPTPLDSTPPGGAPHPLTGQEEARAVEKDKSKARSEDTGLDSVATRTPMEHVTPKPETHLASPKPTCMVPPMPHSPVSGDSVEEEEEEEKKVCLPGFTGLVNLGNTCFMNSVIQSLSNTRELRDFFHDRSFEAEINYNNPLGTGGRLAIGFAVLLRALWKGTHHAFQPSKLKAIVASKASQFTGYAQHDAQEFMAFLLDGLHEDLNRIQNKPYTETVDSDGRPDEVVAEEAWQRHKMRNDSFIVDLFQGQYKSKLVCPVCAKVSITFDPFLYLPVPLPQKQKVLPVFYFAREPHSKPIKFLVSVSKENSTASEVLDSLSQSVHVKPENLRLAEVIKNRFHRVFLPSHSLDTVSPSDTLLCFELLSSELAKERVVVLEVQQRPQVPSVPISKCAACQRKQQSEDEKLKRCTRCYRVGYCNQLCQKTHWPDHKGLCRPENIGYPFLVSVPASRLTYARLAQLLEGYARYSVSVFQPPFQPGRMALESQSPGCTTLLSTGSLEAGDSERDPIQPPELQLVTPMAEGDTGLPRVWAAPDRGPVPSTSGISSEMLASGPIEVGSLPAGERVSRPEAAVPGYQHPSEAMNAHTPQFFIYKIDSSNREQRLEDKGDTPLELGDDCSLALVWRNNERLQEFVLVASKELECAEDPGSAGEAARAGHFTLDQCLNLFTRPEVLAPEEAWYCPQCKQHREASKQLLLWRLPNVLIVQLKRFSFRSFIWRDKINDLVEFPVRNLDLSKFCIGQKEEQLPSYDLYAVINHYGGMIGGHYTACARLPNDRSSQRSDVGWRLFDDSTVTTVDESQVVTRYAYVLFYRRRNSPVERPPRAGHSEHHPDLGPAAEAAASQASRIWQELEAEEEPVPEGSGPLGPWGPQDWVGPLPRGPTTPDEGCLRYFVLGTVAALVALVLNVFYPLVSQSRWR
How it was run: (§1)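 Each value is an average log2 ratio of fragment to vehicle, tested by unpaired t-test. The underlying Spectronaut label-free quantities were global-median-normalised, and only proteins with ≥2 unique peptides were included. Triplicate HEK293T lysate samples (495 µg) were exposed to fragment at 200 µM or vehicle for 3 h, then to Biotin-Ahx-Ub-VS at 0.5 µM final for 1 h, before NeutrAvidin enrichment of labelled DUBs, LysC and trypsin digestion, and diaPASEF LC-MS/MS.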

[2] = molecular target: USP24 (UniProt Q9UPU5)
How it was run: as §1

[3] = molecular target: T2, USP25 (UniProt Q9UHP3)
T2 sequence (whole entry): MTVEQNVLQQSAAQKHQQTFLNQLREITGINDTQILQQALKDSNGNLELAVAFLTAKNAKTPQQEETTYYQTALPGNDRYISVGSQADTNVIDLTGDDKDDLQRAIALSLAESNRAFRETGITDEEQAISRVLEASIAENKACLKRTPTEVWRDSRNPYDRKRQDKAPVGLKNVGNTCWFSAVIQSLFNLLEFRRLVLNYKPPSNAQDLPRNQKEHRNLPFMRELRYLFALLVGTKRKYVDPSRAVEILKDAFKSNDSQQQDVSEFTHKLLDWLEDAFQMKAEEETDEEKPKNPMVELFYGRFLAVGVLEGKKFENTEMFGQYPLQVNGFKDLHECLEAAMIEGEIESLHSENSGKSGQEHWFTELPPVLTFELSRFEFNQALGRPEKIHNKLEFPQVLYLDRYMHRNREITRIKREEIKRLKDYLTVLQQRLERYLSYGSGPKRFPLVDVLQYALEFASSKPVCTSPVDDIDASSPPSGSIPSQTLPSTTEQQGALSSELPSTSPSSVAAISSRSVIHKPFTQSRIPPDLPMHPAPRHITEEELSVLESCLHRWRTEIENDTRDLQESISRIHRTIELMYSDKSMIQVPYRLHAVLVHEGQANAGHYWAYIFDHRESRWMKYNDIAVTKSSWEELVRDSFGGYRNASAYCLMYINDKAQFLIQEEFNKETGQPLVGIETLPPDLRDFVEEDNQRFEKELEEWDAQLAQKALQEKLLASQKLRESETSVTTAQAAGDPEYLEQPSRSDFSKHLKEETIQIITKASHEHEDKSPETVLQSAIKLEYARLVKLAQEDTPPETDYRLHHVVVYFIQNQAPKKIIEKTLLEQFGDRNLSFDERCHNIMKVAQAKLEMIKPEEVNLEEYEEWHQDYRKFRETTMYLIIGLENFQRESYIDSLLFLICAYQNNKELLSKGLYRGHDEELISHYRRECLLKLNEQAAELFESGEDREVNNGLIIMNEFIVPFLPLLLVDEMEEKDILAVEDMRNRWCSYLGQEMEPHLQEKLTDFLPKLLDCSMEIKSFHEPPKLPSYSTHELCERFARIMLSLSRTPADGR
How it was run: as §1

[4] = molecular target: T3, USP28 (UniProt Q96RU2)
T3 sequence (whole entry): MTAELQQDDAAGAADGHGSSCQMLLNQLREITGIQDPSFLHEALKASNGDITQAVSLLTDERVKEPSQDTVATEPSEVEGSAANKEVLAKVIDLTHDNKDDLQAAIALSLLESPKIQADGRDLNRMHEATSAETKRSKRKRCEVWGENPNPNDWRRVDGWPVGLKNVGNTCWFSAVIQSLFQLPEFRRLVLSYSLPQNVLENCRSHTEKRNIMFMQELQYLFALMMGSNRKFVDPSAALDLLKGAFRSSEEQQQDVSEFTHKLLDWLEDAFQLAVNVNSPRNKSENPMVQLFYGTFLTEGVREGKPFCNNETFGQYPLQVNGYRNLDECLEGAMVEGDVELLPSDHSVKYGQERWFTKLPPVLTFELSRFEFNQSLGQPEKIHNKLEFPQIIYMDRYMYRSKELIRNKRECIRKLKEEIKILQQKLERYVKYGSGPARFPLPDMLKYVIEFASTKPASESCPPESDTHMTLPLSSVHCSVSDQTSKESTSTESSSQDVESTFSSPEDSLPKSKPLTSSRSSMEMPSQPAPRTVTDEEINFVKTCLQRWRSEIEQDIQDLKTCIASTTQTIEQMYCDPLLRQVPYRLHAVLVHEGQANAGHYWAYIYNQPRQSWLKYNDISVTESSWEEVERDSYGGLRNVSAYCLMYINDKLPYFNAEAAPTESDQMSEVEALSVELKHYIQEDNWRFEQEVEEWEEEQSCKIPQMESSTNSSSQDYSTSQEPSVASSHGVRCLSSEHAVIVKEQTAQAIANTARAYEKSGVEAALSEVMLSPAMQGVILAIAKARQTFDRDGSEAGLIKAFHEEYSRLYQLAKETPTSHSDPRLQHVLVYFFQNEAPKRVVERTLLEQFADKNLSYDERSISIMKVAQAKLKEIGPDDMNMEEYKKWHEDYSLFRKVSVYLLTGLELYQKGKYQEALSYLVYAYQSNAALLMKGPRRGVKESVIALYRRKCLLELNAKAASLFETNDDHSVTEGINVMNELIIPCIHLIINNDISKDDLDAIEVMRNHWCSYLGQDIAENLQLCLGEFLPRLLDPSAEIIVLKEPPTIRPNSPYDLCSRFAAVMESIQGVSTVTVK
How it was run: as §1

Measured: log2 ratio of Biotin-Ahx-Ub-VS probe labelling

Chain of USP24 (Q9UPU5 whole entry): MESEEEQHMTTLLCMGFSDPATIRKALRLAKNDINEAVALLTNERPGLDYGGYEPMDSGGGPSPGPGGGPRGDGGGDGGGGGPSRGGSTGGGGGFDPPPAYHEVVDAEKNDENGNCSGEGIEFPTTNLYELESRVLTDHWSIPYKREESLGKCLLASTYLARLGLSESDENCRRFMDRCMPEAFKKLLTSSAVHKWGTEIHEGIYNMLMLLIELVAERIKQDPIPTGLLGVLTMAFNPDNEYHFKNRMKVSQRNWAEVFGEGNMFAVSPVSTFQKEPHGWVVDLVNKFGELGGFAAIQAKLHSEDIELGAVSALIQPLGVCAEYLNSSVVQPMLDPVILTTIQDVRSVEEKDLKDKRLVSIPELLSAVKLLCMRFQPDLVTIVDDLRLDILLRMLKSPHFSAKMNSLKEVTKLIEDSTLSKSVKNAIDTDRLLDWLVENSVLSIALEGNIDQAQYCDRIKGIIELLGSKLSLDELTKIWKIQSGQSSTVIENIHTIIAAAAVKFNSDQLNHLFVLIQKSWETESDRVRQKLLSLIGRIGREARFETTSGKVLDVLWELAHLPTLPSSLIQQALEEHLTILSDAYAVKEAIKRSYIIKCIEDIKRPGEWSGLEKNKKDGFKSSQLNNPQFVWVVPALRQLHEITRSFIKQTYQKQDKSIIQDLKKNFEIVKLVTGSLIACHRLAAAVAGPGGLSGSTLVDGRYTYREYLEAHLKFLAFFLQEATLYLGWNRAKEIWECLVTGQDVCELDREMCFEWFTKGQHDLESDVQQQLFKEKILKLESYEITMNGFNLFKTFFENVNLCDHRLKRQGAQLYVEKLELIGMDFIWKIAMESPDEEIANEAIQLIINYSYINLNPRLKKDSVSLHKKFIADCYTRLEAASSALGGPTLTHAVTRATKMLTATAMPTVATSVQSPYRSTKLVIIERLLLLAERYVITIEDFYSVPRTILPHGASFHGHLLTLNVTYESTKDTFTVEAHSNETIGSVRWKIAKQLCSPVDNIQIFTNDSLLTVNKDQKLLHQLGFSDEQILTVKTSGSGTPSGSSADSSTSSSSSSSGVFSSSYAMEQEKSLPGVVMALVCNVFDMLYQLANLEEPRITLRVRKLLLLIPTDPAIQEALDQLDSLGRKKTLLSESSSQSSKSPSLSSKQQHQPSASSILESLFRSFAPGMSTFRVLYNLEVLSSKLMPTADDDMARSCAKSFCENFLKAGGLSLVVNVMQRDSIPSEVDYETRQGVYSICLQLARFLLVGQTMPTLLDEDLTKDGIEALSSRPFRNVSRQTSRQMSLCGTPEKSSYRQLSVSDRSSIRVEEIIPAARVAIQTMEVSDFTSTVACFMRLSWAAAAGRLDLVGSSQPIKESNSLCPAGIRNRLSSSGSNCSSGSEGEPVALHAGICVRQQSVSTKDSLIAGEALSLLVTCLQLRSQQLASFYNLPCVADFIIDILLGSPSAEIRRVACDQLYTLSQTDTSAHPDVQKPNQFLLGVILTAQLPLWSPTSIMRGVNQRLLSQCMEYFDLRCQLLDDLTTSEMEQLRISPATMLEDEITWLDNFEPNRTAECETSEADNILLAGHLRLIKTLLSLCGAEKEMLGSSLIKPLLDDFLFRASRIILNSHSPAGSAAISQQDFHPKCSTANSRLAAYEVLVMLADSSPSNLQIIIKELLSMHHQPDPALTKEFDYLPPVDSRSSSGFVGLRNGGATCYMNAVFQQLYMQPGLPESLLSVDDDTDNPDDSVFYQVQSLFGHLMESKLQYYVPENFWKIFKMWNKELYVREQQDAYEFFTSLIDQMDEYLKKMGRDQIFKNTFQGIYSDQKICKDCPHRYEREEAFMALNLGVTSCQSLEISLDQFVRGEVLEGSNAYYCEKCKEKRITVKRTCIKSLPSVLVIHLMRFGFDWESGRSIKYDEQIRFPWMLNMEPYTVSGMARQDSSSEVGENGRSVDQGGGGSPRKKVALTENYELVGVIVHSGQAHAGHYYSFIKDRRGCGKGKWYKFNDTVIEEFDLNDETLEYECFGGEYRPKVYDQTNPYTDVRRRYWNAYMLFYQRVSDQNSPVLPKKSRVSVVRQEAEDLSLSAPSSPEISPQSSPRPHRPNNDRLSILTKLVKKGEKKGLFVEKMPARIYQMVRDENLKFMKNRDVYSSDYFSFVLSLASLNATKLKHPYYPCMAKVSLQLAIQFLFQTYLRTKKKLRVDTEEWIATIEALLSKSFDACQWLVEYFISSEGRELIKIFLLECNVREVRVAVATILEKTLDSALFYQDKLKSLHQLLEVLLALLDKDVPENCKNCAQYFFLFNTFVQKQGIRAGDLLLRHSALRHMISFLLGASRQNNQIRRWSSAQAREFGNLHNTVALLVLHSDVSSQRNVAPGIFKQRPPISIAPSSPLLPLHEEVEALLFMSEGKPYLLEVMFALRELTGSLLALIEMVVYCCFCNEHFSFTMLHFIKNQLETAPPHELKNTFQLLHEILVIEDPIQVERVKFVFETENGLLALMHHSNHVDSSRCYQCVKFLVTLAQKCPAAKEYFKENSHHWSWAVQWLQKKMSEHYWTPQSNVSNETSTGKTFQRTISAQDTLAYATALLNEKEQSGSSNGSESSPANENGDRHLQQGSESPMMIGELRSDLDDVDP

COc1ccccc1C(C)NC(=O)CCl (centres undefined)
inactive: [1] -0.243 | [2] -0.363 | [3] -0.536 | [4] -0.666
